Measurements taken from the supplement of paper PMC10849652.
Targets with a hit are over-represented here; the source holds about 7,900 in all. About 0.6% of all pairs of compound and target were hits.

Legend:
Test in all cases: log2 fold change, soluble protein after heating vs DMSO (PISA); higher = thermal stabilisation; K562 cells, 10 uM, 30 min; active = over 0.2 and 3.5 SD of the protein, either way, in both replicates (recomputed)
erlotinib = compound: C#Cc1cccc(Nc2ncnc3cc(OCCOC)c(OCCOC)cc23)c1 [erlotinib]
Outline: (§1)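 K562 cells at 2×10^6 cells/mL were treated with 10 μM compound for 30 min. Aliquots were heated for 3 min across 48°C-58°C, pooled, and extracted in PBS with 0.5% NP-40 at 4°C; soluble protein was the supernatant after 21,000xg for 90 min. Soluble protein was quantified by TMTpro 16plex LC-MS/MS with channel sums equalised, and reported as log2 fold change in thermal stability against DMSO controls, with values from duplicates.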

[1] = compound: C/C(=N\NC(=O)C1=CC(=CC=C1)S(=O)(=O)N2CCOCC2)/C3=C(C=CC(=C3)Cl)O
Outline: as §1

[2] = compound: C1=CC(=C(C=C1Cl)C2=NC3=NC=CN=C3C(=N2)NC4=CC=NC=C4)F
Outline: as §1

[3] = compound: C1=CC(=CC=C1C2=NC3=C(N2)C=C(C=C3)C(=O)N)OC4=CC=C(C=C4)Cl
Outline: as §1

[4] = compound: C1=CC2=C(C=CC(=C2)/C=C\3/C(=O)NC(=NCC4=CC=CS4)S3)N=C1
Outline: as §1

[5] = compound: C1=CC2=NC=CN=C2C=C1/C=C/3\C(=O)NC(=O)S3
Outline: as §1

[6] = compound: C1=CC=C(C=C1)C2=NC(=C(N2)C3=CC=NC=C3)C4=CC(=C(C=C4)Cl)O
Outline: as §1

[7] = compound: C1=CC=C2C(=C1)C3=NNC4=CC=CC(=C43)C2=O
Outline: as §1

[8] = compound: C1CCN(C1)C(=O)NC2=CC=CC(=C2)NC3=NC=C(C(=N3)NCCC4=CN=CN4)Br
Outline: as §1

[9] = compound: C1CN(CCC1(CC2=CC=C(C=C2)Cl)N)C3=NC=NC4=C3C=CN4
Outline: as §1

IRAK-1-4 Inhibitor I = compound: C1COCCN1CCN2C3=CC=CC=C3N=C2NC(=O)C4=CC(=CC=C4)[N+](=O)[O-] [IRAK-1-4 Inhibitor I]
Outline: as §1

ibrutinib = compound: C=CC(=O)N1CCC[C@@H](n2nc(-c3ccc(Oc4ccccc4)cc3)c3c(N)ncnc32)C1 [ibrutinib]
Outline: as §1

[10] = compound: CC(=O)c1cnc2ccc(-c3cc(Cl)c(O)c(Cl)c3)nc2c1N[C@H]1CC[C@H](CN(C)C)CC1
Outline: as §1

ralimetinib = compound: CC(C)(C)Cn1c(N)nc2ccc(-c3[nH]c(C(C)(C)C)nc3-c3ccc(F)cc3)nc21 [ralimetinib]
Outline: as §1

[11] = compound: CC(C)(O)CC(=O)NCCn1ccc2ncnc(Nc3ccc(Oc4cccc(C(F)(F)F)c4)c(Cl)c3)c21
Outline: as §1

[12] = compound: CC(C)C1=C2N=C(C=C(N2N=C1)NCC3=CC=CC=C3)NCCCCCCN
Outline: as §1

[13] = compound: CC(C)C[C@@H](C=O)NC(=O)[C@H](CC(C)C)NC(=O)[C@H](CC(C)C)NC(=O)OCc1ccccc1
Outline: as §1

pinometostat = compound: CC(C)N(C[C@H]1O[C@@H](n2cnc3c(N)ncnc32)[C@H](O)[C@@H]1O)[C@H]1C[C@@H](CCc2nc3cc(C(C)(C)C)ccc3[nH]2)C1 [pinometostat]
Outline: as §1

[14] = compound: CC1=C(C(CC(=O)N1)C2=CC=C(C=C2)C(F)(F)F)C(=O)NC3=C(C=C4C(=C3)C=NN4)F
Outline: as §1

[15] = compound: CC1=C(C2=C(C=C1)C(=O)C3=CC=CC=C3N2CCCN)C
Outline: as §1

Measured: log2 fold change

HMG20A (UniProt Q9NP66)
inactive: erlotinib -0.005 | [1] 0.125 | [2] -0.09 | [3] 0.017 | [4] -0.281 | [5] -0.009 | [7] 0.001 | [8] -0.013 | [9] 0.006 | IRAK-1-4 Inhibitor I -0.05 | ibrutinib 0.043 | [10] -0.015 | ralimetinib 0.275 | [11] 0.062 | [12] 0.043 | [13] -0.405 | pinometostat 0.026 | [14] -0.008 | [15] 0.007
active: [6] 0.429

FBXO6 (UniProt Q9NRD1)
UniProt Q9NRD1, sequence (Q9NRD1 whole entry, looked up): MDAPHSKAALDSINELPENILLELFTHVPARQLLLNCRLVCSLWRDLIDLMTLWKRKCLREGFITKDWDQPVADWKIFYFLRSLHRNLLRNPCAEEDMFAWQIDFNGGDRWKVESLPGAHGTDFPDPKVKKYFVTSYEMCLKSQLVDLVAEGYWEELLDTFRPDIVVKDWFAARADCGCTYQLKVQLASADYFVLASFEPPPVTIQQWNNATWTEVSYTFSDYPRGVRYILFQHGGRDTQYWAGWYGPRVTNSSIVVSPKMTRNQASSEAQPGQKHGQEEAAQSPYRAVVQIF
active: [12] 0.437
inactive: erlotinib -0.069 | [1] 0.046 | [2] 0.075 | [3] 0.007 | [4] 0.048 | [5] 0.007 | [6] 0.021 | [7] 0.002 | [8] -0.031 | [9] 0 | IRAK-1-4 Inhibitor I -0.015 | ibrutinib 0.015 | [10] -0.068 | ralimetinib 0.004 | [11] -0.127 | [13] -0.046 | pinometostat -0.021 | [14] -0.043 | [15] 0.068

GCSH (UniProt P23434)
inactive: erlotinib -0.072 | [1] -0.023 | [2] 0.253 | [3] 0.061 | [4] -0.036 | [5] 0.067 | [6] -0.038 | [7] -0.007 | [8] -0.017 | [9] -0.025 | IRAK-1-4 Inhibitor I 0.027 | ibrutinib -0.002 | [10] 0.011 | ralimetinib -0.026 | [11] -0.031 | [12] -0.025 | [13] -0.049 | pinometostat -0.021 | [14] 0.029 | [15] 0.03

FANCI (UniProt Q9NVI1)
inactive: erlotinib 0.083 | [1] 0.026 | [2] 0.056 | [3] 0.062 | [4] 0.142 | [5] 0.008 | [6] 0.053 | [7] -0.019 | [8] -0.028 | [9] -0.006 | IRAK-1-4 Inhibitor I -0.043 | ibrutinib -0.082 | [10] -0.148 | ralimetinib -0.008 | [11] -0.146 | [13] -0.136 | pinometostat 0.006 | [14] -0.038 | [15] -0.098
active: [12] -0.377

GALNT1 (UniProt Q10472)
inactive: erlotinib -0.001 | [1] -0.014 | [2] -0.069 | [3] 0.022 | [4] 0.031 | [5] 0.006 | [6] 0.06 | [7] -0.003 | [8] 0.004 | [9] 0.06 | IRAK-1-4 Inhibitor I -0.106 | ibrutinib 0.023 | [10] -0.002 | ralimetinib 0.101 | [11] 0.018 | [12] 0.048 | [13] -0.141 | pinometostat -0.025 | [14] -0.001 | [15] 0.021

HSPA8 (UniProt P11142)
inactive: erlotinib -0.016 | [1] -0.031 | [2] 0.01 | [3] -0.014 | [4] 0 | [5] 0 | [6] -0.003 | [7] -0.088 | [8] 0.009 | [9] 0.017 | IRAK-1-4 Inhibitor I 0.032 | ibrutinib -0.015 | [10] 0.014 | ralimetinib -0.004 | [11] 0.029 | [12] 0.037 | [13] -0.013 | pinometostat -0.023 | [14] -0.009 | [15] -0.016

FNTB (UniProt P49356)
UniProt P49356, sequence (P49356 whole entry, looked up): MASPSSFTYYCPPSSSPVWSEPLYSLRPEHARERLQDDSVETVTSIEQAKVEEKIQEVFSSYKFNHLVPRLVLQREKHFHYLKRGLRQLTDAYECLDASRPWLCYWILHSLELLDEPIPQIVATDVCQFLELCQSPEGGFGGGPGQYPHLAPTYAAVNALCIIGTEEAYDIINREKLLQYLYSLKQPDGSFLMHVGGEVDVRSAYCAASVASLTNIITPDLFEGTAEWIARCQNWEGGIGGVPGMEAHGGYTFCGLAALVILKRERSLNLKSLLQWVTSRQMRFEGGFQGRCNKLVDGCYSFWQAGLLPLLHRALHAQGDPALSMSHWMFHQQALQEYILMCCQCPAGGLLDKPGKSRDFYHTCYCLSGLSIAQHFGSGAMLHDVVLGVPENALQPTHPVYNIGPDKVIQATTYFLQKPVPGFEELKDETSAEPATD
inactive: [1] 0.028 | [2] 0.203 | [3] 0.028 | [4] 0.208 | [5] -0.024 | [6] 0.091 | [7] 0.107 | [8] 0.326 | [9] 0.065 | IRAK-1-4 Inhibitor I 0.017 | ibrutinib 0.309 | [10] -0.028 | ralimetinib -0.016 | [11] -0.025 | [12] 0.074 | [13] -0.033 | pinometostat -0.003 | [14] -0.146 | [15] -0.087
active: erlotinib 0.488

FEN1 (UniProt P39748)
UniProt P39748, sequence (P39748 whole entry, looked up): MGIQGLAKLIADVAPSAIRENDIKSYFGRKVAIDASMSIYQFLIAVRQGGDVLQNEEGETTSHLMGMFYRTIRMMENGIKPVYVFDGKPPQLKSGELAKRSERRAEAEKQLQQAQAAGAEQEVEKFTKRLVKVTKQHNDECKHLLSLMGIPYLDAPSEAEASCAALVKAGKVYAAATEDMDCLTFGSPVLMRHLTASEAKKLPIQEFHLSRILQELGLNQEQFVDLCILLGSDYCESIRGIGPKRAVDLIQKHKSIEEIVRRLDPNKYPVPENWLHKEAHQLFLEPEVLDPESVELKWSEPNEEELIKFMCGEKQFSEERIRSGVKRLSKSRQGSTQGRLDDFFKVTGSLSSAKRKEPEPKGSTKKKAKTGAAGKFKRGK
inactive: erlotinib 0.126 | [1] 0.098 | [2] 0.091 | [3] 0.026 | [4] 0.172 | [5] 0.003 | [6] 0.118 | [7] 0.026 | [8] 0.007 | [9] -0.068 | IRAK-1-4 Inhibitor I -0.071 | ibrutinib -0.016 | [10] -0.116 | ralimetinib -0.008 | [11] -0.368 | [12] -0.393 | [13] 0.039 | pinometostat -0.03 | [14] -0.067 | [15] -0.016

HNRNPH2 (UniProt P55795)
UniProt P55795, sequence (P55795 whole entry, looked up): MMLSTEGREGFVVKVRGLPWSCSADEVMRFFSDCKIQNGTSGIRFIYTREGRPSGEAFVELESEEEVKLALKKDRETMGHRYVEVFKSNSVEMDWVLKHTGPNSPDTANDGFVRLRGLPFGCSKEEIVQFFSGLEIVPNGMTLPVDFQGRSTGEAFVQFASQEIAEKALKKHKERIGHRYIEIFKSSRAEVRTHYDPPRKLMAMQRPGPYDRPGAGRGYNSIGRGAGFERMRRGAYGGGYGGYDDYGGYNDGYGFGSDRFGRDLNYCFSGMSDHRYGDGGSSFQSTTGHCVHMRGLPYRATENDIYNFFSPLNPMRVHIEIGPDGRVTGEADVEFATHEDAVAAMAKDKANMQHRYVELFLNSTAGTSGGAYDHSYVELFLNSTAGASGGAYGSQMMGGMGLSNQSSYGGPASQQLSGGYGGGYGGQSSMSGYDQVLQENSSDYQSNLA
active: [12] -0.345
inactive: erlotinib 0.019 | [1] 0.17 | [2] 0.037 | [3] -0.028 | [4] 0.112 | [5] -0.031 | [6] -0.047 | [7] -0.016 | [8] -0.068 | [9] 0.024 | IRAK-1-4 Inhibitor I -0.081 | ibrutinib -0.024 | [10] -0.134 | ralimetinib 0.137 | [11] -0.067 | [13] 0.124 | pinometostat 0 | [14] 0.193 | [15] -0.104

HECTD1 (UniProt Q9ULT8)
inactive: erlotinib 0.009 | [1] 0.127 | [2] -0.031 | [3] -0.003 | [4] 0.025 | [5] 0.087 | [6] -0.038 | [7] -0.035 | [8] -0.076 | [9] -0.204 | IRAK-1-4 Inhibitor I -0.076 | ibrutinib -0.027 | [10] 0.001 | ralimetinib 0.054 | [11] -0.048 | [12] -0.091 | [13] 0.141 | pinometostat 0.079 | [14] 0.026 | [15] -0.158

GATD1 (UniProt Q8NB37)
inactive: erlotinib 0.028 | [1] -0.006 | [2] 0.111 | [3] -0.012 | [4] 0.057 | [5] 0.007 | [6] -0.01 | [7] 0.047 | [8] -0.006 | [9] 0.098 | IRAK-1-4 Inhibitor I -0.069 | ibrutinib 0.106 | [10] -0.099 | ralimetinib -0.026 | [11] 0.01 | [12] 0.026 | [13] 0.104 | pinometostat 0.141 | [14] 0.032 | [15] 0

HIP1R (UniProt O75146)
UniProt O75146, sequence (O75146 whole entry, looked up): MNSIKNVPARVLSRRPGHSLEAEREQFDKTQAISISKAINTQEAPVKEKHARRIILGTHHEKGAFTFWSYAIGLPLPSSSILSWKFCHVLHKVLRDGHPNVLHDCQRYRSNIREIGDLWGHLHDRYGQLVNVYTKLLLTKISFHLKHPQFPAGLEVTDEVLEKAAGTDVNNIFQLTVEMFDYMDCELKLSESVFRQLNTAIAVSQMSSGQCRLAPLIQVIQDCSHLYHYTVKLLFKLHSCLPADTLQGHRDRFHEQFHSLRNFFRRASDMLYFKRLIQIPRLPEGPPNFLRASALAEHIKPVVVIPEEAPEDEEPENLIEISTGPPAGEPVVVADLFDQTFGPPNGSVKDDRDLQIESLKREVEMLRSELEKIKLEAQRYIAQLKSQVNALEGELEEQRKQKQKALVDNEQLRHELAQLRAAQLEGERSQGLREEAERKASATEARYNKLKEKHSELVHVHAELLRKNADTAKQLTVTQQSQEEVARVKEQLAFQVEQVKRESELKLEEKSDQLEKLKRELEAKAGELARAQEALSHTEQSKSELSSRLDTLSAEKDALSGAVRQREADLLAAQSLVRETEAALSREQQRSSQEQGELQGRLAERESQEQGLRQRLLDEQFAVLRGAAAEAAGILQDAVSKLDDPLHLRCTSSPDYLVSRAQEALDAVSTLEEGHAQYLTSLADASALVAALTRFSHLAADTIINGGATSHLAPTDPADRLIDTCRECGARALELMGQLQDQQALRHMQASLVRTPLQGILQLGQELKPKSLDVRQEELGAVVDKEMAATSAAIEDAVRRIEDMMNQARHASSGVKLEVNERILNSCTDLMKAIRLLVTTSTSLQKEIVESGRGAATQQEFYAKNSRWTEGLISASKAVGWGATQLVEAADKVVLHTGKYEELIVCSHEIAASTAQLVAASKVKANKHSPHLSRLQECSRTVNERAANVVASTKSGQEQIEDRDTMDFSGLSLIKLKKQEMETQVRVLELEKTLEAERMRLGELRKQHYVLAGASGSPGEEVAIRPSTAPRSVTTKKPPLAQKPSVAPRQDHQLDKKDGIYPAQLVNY
inactive: erlotinib 0.017 | [1] 0.034 | [2] 0.024 | [3] 0.005 | [4] 0.054 | [5] 0.013 | [6] 0.018 | [7] 0.033 | [8] -0.004 | [9] -0.005 | IRAK-1-4 Inhibitor I 0.029 | ibrutinib -0.027 | [10] -0.022 | ralimetinib 0.01 | [11] -0.034 | [12] -0.059 | [13] -0.003 | pinometostat 0 | [14] -0.004 | [15] 0.138

GTF2B (UniProt Q00403)
inactive: erlotinib 0.069 | [1] 0.136 | [2] 0.048 | [3] -0.035 | [4] 0.149 | [5] 0.027 | [6] -0.033 | [7] 0.01 | [8] -0.065 | [9] -0.046 | IRAK-1-4 Inhibitor I -0.063 | ibrutinib -0.064 | [10] -0.023 | ralimetinib 0.044 | [11] -0.215 | [12] -0.125 | [13] 0.068 | pinometostat 0 | [14] -0.026 | [15] 0.07

FUT8 (UniProt Q9BYC5)
UniProt Q9BYC5, sequence (Q9BYC5 whole entry, looked up): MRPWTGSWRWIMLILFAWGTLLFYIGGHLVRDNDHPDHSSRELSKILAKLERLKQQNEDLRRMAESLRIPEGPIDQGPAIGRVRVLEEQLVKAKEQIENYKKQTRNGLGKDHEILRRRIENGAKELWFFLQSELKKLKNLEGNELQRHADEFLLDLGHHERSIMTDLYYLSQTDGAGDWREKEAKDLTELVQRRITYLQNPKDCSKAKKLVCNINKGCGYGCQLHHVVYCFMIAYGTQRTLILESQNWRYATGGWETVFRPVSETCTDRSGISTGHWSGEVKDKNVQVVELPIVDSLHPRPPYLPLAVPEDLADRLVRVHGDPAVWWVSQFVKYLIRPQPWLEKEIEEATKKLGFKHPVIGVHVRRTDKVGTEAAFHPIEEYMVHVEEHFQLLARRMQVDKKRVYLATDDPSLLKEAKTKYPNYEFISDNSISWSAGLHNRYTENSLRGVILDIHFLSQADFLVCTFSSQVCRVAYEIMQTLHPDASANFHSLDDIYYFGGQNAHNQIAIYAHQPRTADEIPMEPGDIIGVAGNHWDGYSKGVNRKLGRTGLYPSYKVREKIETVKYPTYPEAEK
inactive: erlotinib -0.036 | [1] 0.019 | [2] -0.07 | [3] -0.12 | [4] -0.145 | [5] -0.055 | [6] -0.004 | [7] -0.038 | [8] 0.045 | [9] -0.038 | IRAK-1-4 Inhibitor I -0.02 | ibrutinib 0.064 | [10] -0.098 | ralimetinib -0.087 | [11] 0.019 | [12] -0.133 | [13] 0.053 | pinometostat 0.065 | [14] 0.105 | [15] 0.077

HDAC6 (UniProt Q9UBN7)
UniProt Q9UBN7, sequence (Q9UBN7 whole entry, looked up): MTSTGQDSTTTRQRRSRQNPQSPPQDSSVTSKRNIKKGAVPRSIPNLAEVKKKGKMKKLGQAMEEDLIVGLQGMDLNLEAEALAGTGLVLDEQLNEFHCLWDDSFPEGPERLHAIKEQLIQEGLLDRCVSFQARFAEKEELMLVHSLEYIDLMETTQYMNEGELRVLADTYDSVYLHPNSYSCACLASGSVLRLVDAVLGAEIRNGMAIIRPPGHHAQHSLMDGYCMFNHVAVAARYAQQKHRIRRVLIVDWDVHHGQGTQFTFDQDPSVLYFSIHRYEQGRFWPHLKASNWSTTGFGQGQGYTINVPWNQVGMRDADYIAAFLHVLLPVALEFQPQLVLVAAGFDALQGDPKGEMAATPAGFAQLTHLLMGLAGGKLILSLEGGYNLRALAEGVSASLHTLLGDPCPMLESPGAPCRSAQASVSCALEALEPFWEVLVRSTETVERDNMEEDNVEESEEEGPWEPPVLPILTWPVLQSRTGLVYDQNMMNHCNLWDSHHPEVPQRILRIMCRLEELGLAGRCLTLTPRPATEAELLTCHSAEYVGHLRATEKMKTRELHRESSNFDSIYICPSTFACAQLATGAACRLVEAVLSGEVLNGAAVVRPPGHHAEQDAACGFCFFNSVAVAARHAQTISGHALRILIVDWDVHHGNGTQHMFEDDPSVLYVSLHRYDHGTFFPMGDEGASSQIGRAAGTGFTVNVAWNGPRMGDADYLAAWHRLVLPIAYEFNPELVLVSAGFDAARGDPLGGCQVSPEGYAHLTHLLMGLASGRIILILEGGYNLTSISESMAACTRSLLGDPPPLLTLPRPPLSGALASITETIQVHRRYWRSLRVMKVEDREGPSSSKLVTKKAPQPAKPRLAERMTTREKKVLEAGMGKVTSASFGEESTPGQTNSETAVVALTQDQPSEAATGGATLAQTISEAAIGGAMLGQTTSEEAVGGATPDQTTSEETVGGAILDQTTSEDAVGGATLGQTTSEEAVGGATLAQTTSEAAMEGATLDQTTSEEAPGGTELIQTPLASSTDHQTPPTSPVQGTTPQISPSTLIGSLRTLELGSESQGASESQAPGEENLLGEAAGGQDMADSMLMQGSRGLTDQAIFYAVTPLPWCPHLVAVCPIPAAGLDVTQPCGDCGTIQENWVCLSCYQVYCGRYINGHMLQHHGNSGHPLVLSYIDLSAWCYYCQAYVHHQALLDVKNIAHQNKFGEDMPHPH
inactive: [1] 0.033 | [2] -0.007 | [3] -0.007 | [4] 0.041 | [5] -0.164 | [6] 0.033 | [7] 0.07 | [8] -0.043 | [9] 0.115 | IRAK-1-4 Inhibitor I -0.086 | ibrutinib 0.314 | [10] -0.03 | ralimetinib 0.034 | [11] -0.023 | [12] 0.069 | [13] -0.025 | pinometostat 0.009 | [14] -0.046 | [15] 0.021
active: erlotinib 0.43

HADHB (UniProt P55084)
UniProt P55084, sequence (P55084 whole entry, looked up): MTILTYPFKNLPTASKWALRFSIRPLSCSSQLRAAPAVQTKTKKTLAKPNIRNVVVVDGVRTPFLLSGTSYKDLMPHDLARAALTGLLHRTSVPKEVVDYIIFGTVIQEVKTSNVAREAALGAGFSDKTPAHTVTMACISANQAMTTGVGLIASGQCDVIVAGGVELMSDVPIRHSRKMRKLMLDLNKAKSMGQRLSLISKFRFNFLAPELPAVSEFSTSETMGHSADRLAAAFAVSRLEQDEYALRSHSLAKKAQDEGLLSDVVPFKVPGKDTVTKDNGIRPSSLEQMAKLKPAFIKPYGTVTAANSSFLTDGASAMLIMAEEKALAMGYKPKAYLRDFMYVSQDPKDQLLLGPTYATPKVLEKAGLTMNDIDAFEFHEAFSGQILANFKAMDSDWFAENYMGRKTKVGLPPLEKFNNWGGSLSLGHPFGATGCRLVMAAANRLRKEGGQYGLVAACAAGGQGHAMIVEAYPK
inactive: erlotinib -0.057 | [1] 0.112 | [2] 0.035 | [3] -0.184 | [4] 0.063 | [5] 0.024 | [6] 0.04 | [7] 0.259 | [8] -0.206 | [9] 0.158 | IRAK-1-4 Inhibitor I -0.025 | ibrutinib 0.074 | [10] -0.326 | ralimetinib 0.068 | [11] -0.155 | [12] 0.37 | [13] -0.106 | pinometostat -0.05 | [14] -0.147 | [15] 0.104
